Compound activity as filed in PubChem BioAssay.
Only some compounds are listed: those with a hit (about 19% of all), similar ones and a draw of the others.
Shiga toxin inh – Shiga toxin inhibition | actives 9.2% (n = 290,000) | inhibition, % at 38.7 µM | AID 2315 | Vero cells, Shiga toxin protein synthesis inhibition reporter; in the data active = inhibition mostly above about 28%, no sharp cut-off; inactive = mostly below about 43%; note: 0% is about no effect
AMA1 RON2 block – inhibitors of Plasmodium falciparum AMA1-RON2 interaction; AlphaScreen AMA1-biotinylated RON2 peptide binding; Potency, µM (doses to about 58.2 µM), for the others: at the highest dose activity change, negative = inhibition, usual class: inhibitors; actives 0.2% (n = 360,000); AID 720542;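 note: potency is the fitted concentration of half-maximal effect; 0% = vehicle wells and -100% = peptide control; nearly all actives have a fitted effect of over 45% in size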
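AMA1 (3D7) with his tag at 25 nM final met compounds first, then biotinylated RON2 peptide at 25 nM; detection used donor plus acceptor beads, 10 µg/mL apiece, read by AlphaScreen after 30 min at room temperature.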
Pf growth 96h – P. falciparum growth inhibition at 96 hour, primary screen for plastid delayed-death inhibitors; P. falciparum luciferase reporter growth, 96 h; Potency, µM (top dose mostly 28.7 µM), without a hit: at the top dose activity change, negative = inhibition, usual class: inhibitors; actives 6.9% (n = 320,000); AID 504834; note: potency is the fitted concentration of half-maximal effect; % is set by controls: 0 for no effect and ±100 for the full control effect
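Readout is luminescence from an integrated firefly luciferase in P. falciparum. Red cells, 2% hematocrit and 0.05% parasitemia final, were cultured with compound through two parasite generations (96 hours) at 37 C, 5% CO2.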
CHX counter – counter-screen hit for Shiga toxin inhibitors, cycloheximide | max response, % | actives 12% (n = 300,000) | cell reporter, cycloheximide protein synthesis inhibition counterscreen; in the data active = max response mostly above about 13%, no sharp cut-off; inactive = mostly below about 14%; note: read at 38.3 µM for the half of the compounds with a filed dose; 0% is about no effect
SARS PLpro yeast – blocks SARS-CoV papain-like protease in a yeast assay | actives 0.19% (n = 330,000) | Potency, µM (highest dose often 32.9 µM), without a hit: at the top dose activity, positive = growth rescue, usual class: activators | S. cerevisiae expressing SARS-CoV PLpro, growth rescue | AID 485353; calls by dose curve; note: potency is the fitted concentration of half-maximal effect; 0% is about no effect; nearly all actives have a fitted effect of over 55% in size
Pf growth 48h – P. falciparum growth inhibition at 48 hours (one generation) | P. falciparum luciferase growth in erythrocytes, 48 h | Potency, µM (titrated, usually from 28.7 µM), without a hit: top-dose activity change, negative = inhibition, usual class: inhibitors | actives 5.9% (n = 310,000); note: potency is the fitted concentration of half-maximal effect; % is set by controls: 0 for no effect and ±100 for the full control effect
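Compounds are pin-transferred into medium, infected erythrocytes (2% hematocrit, 0.1% parasitemia final) are added, and plates sit one parasite generation at 37 C in 5% CO2. Detection reagent is then added and luminescence measured.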
Active calls of the source: *; ? = inconclusive; · = not tested or not shown; [ ] = remark or other dose. Unless noted, calls come from the whole dose curve; as a rule, active = well fitted curve in the direction sought with a large enough effect; inconclusive = small, poorly fitted or top-dose-only effect, or another doubt; inactive = no such curve, though single readings can be large; an effect the other way counts as inactive or inconclusive.

SMILES	Shiga toxin inh	AMA1 RON2 block	Pf growth 96h	CHX counter	SARS PLpro yeast	Pf growth 48h
CCOC(=O)c1c(Cc2ccccc2)c[nH]c1C	61.5*	0.0%	4.1%	30.9*	-6.1%	32.2%
Cc1nnc(N/N=C/c2cc([N+](=O)[O-])c(N3CCC(C)CC3)cc2N2CCC(C)CC2)n1N	24.0	11.8%	·	13.3	-19.0%	5.86µM*
CC(C)(C)NC(=O)C(c1ccncc1)N(C(=O)Cn1nnc(-c2ccc(F)cc2)n1)c1cccc(F)c1 (centres undefined)	55.9	13.1%	0.0%	28.5*	0.8%	?
CCCn1nnc(NC(=O)c2sc3ccccc3c2Cl)n1	99.7*	55.5%	·	41.2*	-17.6%	120.7%
COc1ccc(S(=O)(=O)N2CCN(C(=O)Nc3ccccc3OC)CC2)cc1	-4.6	-8.2%	15.0%	5.9	-3.1%	?
COc1cc(/C=N/Nc2ccc(C(F)(F)F)cn2)ccc1O	127.1*	11.9%	35.6%	30.9*	-2.7%	13.4%
C=CCNC(=O)C1CCN(S(=O)(=O)c2ccc(Br)cc2)CC1	24.5	1.5%	·	6.7	10.1%	10.4µM*
C=CCn1c(COc2ccc3c(c2)CCCC3)nnc1SCC(=O)Nc1cccc(SC)c1	58.0*	-8.1%	-7.0%	46.7*	-6.7%	-22.3%
COc1ccc(-n2c(C)n[nH]c2=O)cc1	-10.2	-2.8%	77.3%	-2.1	4.4%	12.5%
CCc1cccc(NC(=O)CSc2nc(C)cs2)c1	·	8.3%	·	·	·	·
O=C1NC(c2ccccc2)=C(c2ccc3ccccc3n2)C(c2ccc(F)cc2)N1 (centres undefined)	-7.7	-5.9%	4.15µM*	-3.4	-40.0%	5.22µM*
CCOC(=O)c1cnc(-n2nc(C)cc2C)nc1Nc1ccc(OC)cc1	-2.3	7.9%	1.85µM*	1.3	7.2%	4.15µM*
CC(=O)Nc1nc2c(s1)C(=O)NCCC2	-10.9	-6.4%	78.0%	-0.5	-0.1%	14.8%
COc1ccc(NS(=O)(=O)c2cc(N/C(=N\S(=O)(=O)c3ccccc3)c3ccc(F)cc3)ccc2Cl)cc1	14.5	4.4%	10.4µM*	-2.6	-2.4%	?
COc1ccc(NC(=O)CSc2ccccn2)c([N+](=O)[O-])c1	101.9*	-10.8%	32.9%	36.8*	4.6%	60.3%
C=CCc1cccc2cc(C(=O)Nc3ccc(CC(=O)O)cc3)c(=O)oc12	-1.9	7.8%	31.2%	-0.9	0.8%	1.4%
CCc1cc(C(=O)NCC(c2ccco2)N2CCCCC2)sc1C (centres undefined)	·	17.9%	5.86µM*	·	-0.8%	9.28µM*
O=C(N/N=C/c1ccncc1)C12CC3CC(CC(C3)C1)C2	23.4	-5.9%	13.3%	3.4	-4.6%	2.8%
O=c1c2oc3ccccc3c2ncn1Cc1cccc(Cl)c1	23.2	28.5%	?	9.9	-2.8%	-7.6%
N#Cc1ccc(CSc2nc(N)cc(N)n2)cc1	12.9	2.3%	-33.2%	7.9*	15.4%	-15.0%
CCC1Oc2ccccc2N(CC(=O)NCc2cccs2)C1=O (centres undefined)	25.5	4.2%	-26.6%	29.9	-2.2%	?
O=C(O)CSC1CC(=O)N(c2ccc(Br)cc2)C1=O (centres undefined)	-10.3	-1.9%	-2.9%	0.6	-11.5%	-8.1%
CCC(=O)Nc1cccc(C2=NOC3(C2)C[C@@H](C(N)=O)N(C(=O)c2ccccc2C(=O)c2ccccc2)C3)c1 (some centres undefined)	-1.9	13.6%	?	-3.8	2.1%	?
Cc1nc(SCC(=O)O)n[nH]1	-4.0	-1.8%	21.3%	-1.5	-0.4%	7.4%
COc1cc2c(cc1OC)C(c1cccs1)N(C(=O)c1cccc(S(=O)(=O)N(C)C)c1)CC2 (centres undefined)	-13.5	?	?	-2.4	1.1%	?
SMILES	Shiga toxin inh	AMA1 RON2 block	Pf growth 96h	CHX counter	SARS PLpro yeast	Pf growth 48h
CCOC(=O)C1CCCN(c2nc3ccccc3nc2C(C#N)C(=O)OC(C)COC)C1 (centres undefined)	8.7	13.9%	?	-6.3	13.7%	?
Cc1nc(NC(=O)c2oc3ccccc3c2C)sc1C(=O)N(C)C	52.3*	-1.0%	-25.5%	40.1*	-13.8%	274.1%
Cc1nn(CC(=O)NC2(C#N)CCCCC2)c(C)c1[N+](=O)[O-]	·	5.9%	-21.4%	·	4.7%	3.1%
Cn1c(=O)[nH]c(=O)c2c1nc(N1CCCCCC1)n2CCOc1ccccc1	23.8	2.7%	1.1%	-1.0	-0.1%	9.3%
CCOC(=O)c1c(C)[nH]c(C(=O)COC(=O)CSC)c1C	2.1	-0.7%	-17.1%	-2.2	3.1%	·
CN(O)/C=C/C(=O)c1ccc(Br)cc1	26.6	-3.4%	-0.7%	0.3	-4.4%	0.0%
O=C(NNC(=O)c1ccc[nH]1)c1cccc(C(F)(F)F)c1	8.4	12.6%	-0.2%	-2.0	-0.4%	?
CC(=O)Nc1cccc(C(=O)OC(C(=O)c2ccc(C)cc2)c2ccccc2)c1 (centres undefined)	-3.1	-6.0%	77.9%	-1.6	-28.7%	1.47µM*
COc1ccc(CCNC(=O)c2cc3c(=O)n4ccccc4nc3n(C3CCCCC3)c2=N)cc1OC	-11.7	-1.4%	10.4µM*	-11.0	4.2%	?
O=C1CSC(=O)N1CC(O)COc1ccc(Cl)cc1 (centres undefined)	86.1*	-1.1%	-3.7%	38.7*	8.9%	18.6%
Cc1cccc(N=C2NC(=O)/C(=C/c3cccnc3)S2)c1C	-24.2	-5.3%	?	-0.4	0.9%	13.1µM*
O=c1c2cc(N3CCOCC3)ccc2[nH]c(=S)n1Cc1cccc(Cl)c1	-11.2	20.7%	?	-3.6	5.4%	9.2%
O=C(COc1ccccc1Cl)NCCNC(=O)c1cnccn1	-15.6	11.4%	27.9%	-4.3	1.4%	11.7%
COC(=O)N1C(=O)[C@](Cc2ccccc2)(c2ccccc2)N1C(=O)OC	5.2	-4.1%	30.7%	21.0*	-1.3%	32.5%
O=C(COc1cccc(C(F)(F)F)c1)NNC(=O)c1ccc(=O)[nH]c1	·	101.9%	·	·	1.8%	·
O=C(CSc1nnnn1-c1ccc(Cl)cc1)NC(=O)Nc1ccc2c(c1)OCCO2	71.5*	11.5%	115.7%	28.6*	-7.6%	173.1%
COc1cccc(OC)c1C(=O)Nc1nc(-c2ccccc2)cs1	·	-0.4%	2.9%	4.4	5.7%	?
O=C(COC(=O)COc1ccc2c(c1)CCC2)Nc1ccccc1	·	6.9%	73.2%	·	4.7%	122.3%
